An excerpt weighted towards active compounds, which were near 1.3% of everything screened.
TcdB inh = inhibitors of Clostridioides difficile toxin B glycohydrolase; inhibition, % at 9.99 µM; AID 652162; TcdB glycohydrolase enzymatic assay, plate reader; P18177; actives 0.24% (n = 350,000); in the data active = inhibition above about 10%
MazEF act = MazEF (E. coli) toxin RNase activation; P0AE70; FAM/BHQ RNA-DNA oligo cleavage fluorescence, 5 h; activation, % at 20 µM; actives 0.32% (n = 350,000); AID 504720; in the data active = activation above about 50%
Mtb hypoxia inh = reduces hypoxia-regulated biosensor signal in M. tuberculosis. M. tuberculosis hypoxia-regulated fluorescent reporter, fluorescence. fluorescence inhibition, % (no concentration beside the values). actives 0.1% (n = 300,000). AID 1159583; in the data active = fluorescence inhibition mostly above about 23%, no sharp cut-off; inactive = mostly below about 17%
Sa ugtP lethal = kills S. aureus RN4220 lacking UgtP; growth inhibition, % (concentration not given with the values); AID 1259309; S. aureus RN4220 ugtP deletion, OD600 growth, 16 h; actives 0.54% (n = 330,000); in the data active = growth inhibition above about 68%;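 also: plate controls were untreated wells for no effect and antibiotic for full effect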
PfHsp40 yeast = rescue of PfHsp40-mediated yeast toxicity | S. cerevisiae expressing PfHsp40, growth rescue, ATP luminescence | growth rescue, % at 12.5 µM | actives 0.68% (n = 340,000) | AID 504582; in the data active = growth rescue above about 28%, passing the limit was not always enough;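 also: yeast W303a lacking pdr1 and pdr3 grown in galactose medium; growth measured after three days at 30 °C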
RN4220 kill = kills Staphylococcus aureus RN4220; S. aureus RN4220 growth, OD600, 16 h; inhibition, % (test concentration not listed); actives 0.33% (n = 330,000); in the data active = inhibition above about 85%;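 also: plate controls were untreated cells for no effect and reference antibiotic for full effect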
* marks the source's active call; other numbers are inactive results; . = no result shown; ! = a repeat was not active.

SMILES	TcdB inh	MazEF act	Mtb hypoxia inh	Sa ugtP lethal	PfHsp40 yeast	RN4220 kill
CC(CNC(=O)COc1ccccc1)OC(=O)Nc1ccc(Cl)c(Cl)c1 (configuration not stated)	.	-4.8	12.8	-6.1	199.7*	6.7
CCC(=NNc1cccc(Cl)c1)c1cnnc(SC)n1	.	.	6.8	14.7	.	3.9
CCOC(=O)c1ccc2c(c1)nc(SCC(O)=C(C#N)c1nc3ccccc3[nH]1)n2CC	.	.	.	0.3	.	-4.5
CC(=O)OCCn1c(C)[n+](CCOC(C)=O)c2cc(Cl)c(Cl)cc21	1.3	-18.3	12.8	10.5	.	2.5
CCOC(=O)N=Nc1c2ccccc2c2nc3no[nH]c3nc12	-1.2	25.5	.	100.1*	115.8*	100.2*
COc1ccc(C(C)=NN2CCOCC2)c(O)c1	.	.	10.4	-1.4	.	3.5
CCn1nnc(-c2ccccc2NC(=O)c2ccc(-n3cnnn3)cc2)n1	.	5.6	7.3	7.9	71.3*	6.4
COc1cc(C=Nn2cnnc2)ccc1OS(=O)(=O)c1ccccc1[N+](=O)[O-]	.	.	-3.7	16.7	.	9.7
CO[C@@]12[C@H](COC(N)=O)C3=C(C(=O)C(C)=C(N)C3=O)N1C[C@@H]1N[C@@H]12	0.6	6.6	.	.	-1.7	.
Oc1c(C(Nc2cccc(C(F)(F)F)c2)c2ccncc2)ccc2cccnc12 (configuration not stated)	1.5	-14.5	-1.3	15.4	381.5*	10.4
Cc1nnc(N2C(=O)C(O)=C(C(=O)c3ccco3)C2c2ccc(F)cc2)s1 (configuration not stated)	-2.0	2.4	.	7.0	0.0	12.7
Oc1ccc(Cl)cc1/C=C/c1ccc2cccc(O)c2n1	1.8	60.2*	-2.0	26.6	160.0*	14.8
C[C@@H]1CN([C@H](C)CO)C(=O)c2ccccc2-c2ccccc2CO[C@@H]1CN(C)C(=O)Nc1ccc2c(c1)OCO2	-1.4	.	.	.	.	.
CC(C)CN1CCN(CC#Cc2ccccc2)CC1CCO (configuration not stated)	10.1*	3.9	6.3	16.3	0.3	4.7
CCn1c(SCC(=O)Nc2ccc(NC(C)=O)cc2)nc2c([nH]c3ccccc32)c1=O	-0.9	-13.7	-0.5	-9.8	40.8*	1.7
C[C@@H]1CN([C@@H](C)CO)C(=O)c2cc(-c3ccccc3)cnc2O[C@@H]1CN(C)Cc1ccc(C(=O)O)cc1	0.5	.	.	.	.	.
Cc1nc(N2CCN(C(=O)c3ccco3)CC2)c2c3c(sc2n1)CC(C)CC3 (configuration not stated)	2.1	-2.4	-12.7	-6.0	192.2*	1.5
O=C(Cn1nc(CNc2ccc(Cl)cc2)[n+]2c1CCCCC2)c1ccc(Br)cc1	.	41.4	.	98.1*	-0.2	89.0*
COc1ccc(C(=O)N/N=C/c2sc3ccccc3c2O)cc1	.	-53.0	.	.	262.1*	.
CC(C)C(=O)NC(c1ccco1)c1ccc2cccnc2c1O (configuration not stated)	.	-1.0	.	.	296.9*	.
CCC(=O)N(C)C[C@@H]1Oc2cc(-c3ccccc3F)ccc2S(=O)(=O)N([C@H](C)CO)C[C@@H]1C	0.3	.	.	.	.	.
Nc1nc(Nc2ccc(Cl)cc2)n[nH]1	.	5.2	.	9.7	-1.3	-2.0
CCC(=O)Nc1ccc2c(c1)C(=O)N(C)C[C@H](OC)[C@@H](C)CN(C(=O)COC)[C@@H](C)CO2	0.4	.	.	.	.	.
CC[C@@]12C(=O)N(c3cccc(Br)c3)C(=O)N1C(c1ccc(Cl)cc1)C1C(=O)N(C3CCCCC3)C(=O)C12 (some centres not stated)	.	.	0.3	-36.9	.	0.3
COc1cc(C=NNC(=O)c2cc(-c3cccn3C)n[nH]2)cc(OC)c1OC	.	.	.	90.0*	.	51.2
SMILES	TcdB inh	MazEF act	Mtb hypoxia inh	Sa ugtP lethal	PfHsp40 yeast	RN4220 kill
N#C/C(=C\c1cccc(Oc2ccccc2)c1)C(=O)N1CCOCC1	1.4	7.3	6.8	6.2	235.1*	2.3
Cc1ccc(-n2sc3ccccc3c2=O)cc1	.	-3.0	11.3	99.5*	79.8*	99.7*
Cc1ccc(C(=O)N2CCN(c3ccccn3)CC2)cc1[N+](=O)[O-]	1.4	-3.3	6.6	2.2	5.7	-0.3
CC(=NNS(=O)(=O)c1cccc([N+](=O)[O-])c1)c1cccnc1	.	.	9.0	4.2	.	8.2
C[C@H](CO)N1C[C@H](C)[C@H](CN(C)C(=O)Nc2ccccc2)Oc2c(NC(=O)c3ccc(-c4nccs4)cc3)cccc2C1=O	0.4	.	.	.	.	.
O=c1oc2ccccc2cc1-c1nc(-c2cccs2)cs1	.	141.4*	-4.0	-8.6	0.1	7.6
Cc1oc2ccc(OC(=O)c3cccs3)cc2c1C(=O)OC(C)C	0.3	-8.0	-1.5	12.6	2.7	-2.8
CCN1/C(=C/c2ccc3cc(C)ccc3[n+]2CC)Sc2ccccc21	0.5	68.9*	.	100.5*	2.8	100.1*
COc1cccc(NC(=O)c2ccc(-c3ccc([N+](=O)[O-])cc3)o2)c1	0.3	275.9*	5.5	-17.8	0.7	-0.1
CC(=O)c1ccc(N2CCN(C(=O)c3ccc(-c4ccccc4)cc3)CC2)cc1	1.3	4.6	-4.4	3.9	0.3	8.3
CC1CCN(c2nc3ccccn3c(=O)c2C=O)CC1	0.0	1.3	45.3*	4.4	0.6	8.9
COc1ccc(C(=O)N/N=C(\c2ccccc2)c2ccccn2)cc1	0.3	8.5	.	.	86.3*	.
COc1cccc(NC(=O)N2CCc3ccccc3C2)c1	1.2	0.5	6.9	-1.4	0.1	2.3
COc1cccc(CC(=O)OCC(=O)Nc2c(C)nn(-c3ccccc3)c2C)c1	10.9*	11.7	9.8	3.1	1.7	5.1
c1ccc(Cn2cc(-c3cccnc3)cn2)cc1	0.7	5.2	17.4	-0.9	552.9*	4.0
NC(=O)c1cc2c3ccccc3ccn2c1-c1ccccc1	-4.8	51.0*	20.1	1.7	0.3	7.6
COc1ccc(N=Cc2c(O)n(-c3cccc(C)n3)c(=O)c3ccccc23)c(OC)c1	0.3	277.5*	-4.4	3.4	-2.0	2.4
NC(=O)NN=Cc1ccc(N2CCOCC2)s1	.	.	8.5	-0.8	.	2.2
CC(C)(C)c1ccc(-n2nc(C(N)=O)c(O)cc2=O)cc1	0.7	-4.2	9.4	5.5	-1.2	6.9
C[C@@]12CCC3[C@@](CCC4[C@@]3(C)CCC[C@@]4(C)C(=O)NCc3ccccc3)(CC1=O)C2 (some centres not stated)	0.6	9.8	14.5	4.4	345.6*	10.1
CCOC1OC(C(=O)O)=CC(c2ccccc2)C1CCCO (configuration not stated)	.	.	18.5	1.1	.	4.2
CCc1ccc(C2=NN(S(C)(=O)=O)C(c3cccs3)C2)cc1 (configuration not stated)	.	282.7*	3.8	9.0	-2.3	-0.1
Cc1nn(-c2ccccc2)c(C)c1NC(=O)COC(=O)CCc1ccccc1	0.4	-3.3	7.5	13.8	-0.1	5.8
CC(C)(C)c1nnc(N/N=C/c2ccccc2O)n(N)c1=O	.	0.4	.	.	71.0*	.

High-throughput results deposited in PubChem BioAssay by several laboratories.
